This is part of a sample that, as a whole, favours compounds with a hit. Of some 83,000 tested, about 20% had one in any assay.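 The test compound was applied at a single concentration to cells in 96-well plates for 48 hours, and percent growth was recorded.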 Values without a mark were called inactive. Active and inactive are the calls of the source. How the source made its calls: active means growth percent below 10; inactive means the rest.
How the values were obtained:
Assay in all cases: NCI-60 one-dose screen, 48 h (100 = growth as untreated, 0 = no growth, -100 = all killed)
Conditions in all cases: 10 µM unless noted
SR leukemia = tested on: SR leukemia
RPMI-8226 leukemia = tested on: RPMI-8226 leukemia
OVCAR-8 ovarian = tested on: OVCAR-8 ovarian
OVCAR-5 ovarian = tested on: OVCAR-5 ovarian
OVCAR-4 ovarian = tested on: OVCAR-4 ovarian
SK-OV-3 ovarian = tested on: SK-OV-3 ovarian
IGROV1 ovarian = tested on: IGROV1 ovarian
OVCAR-3 ovarian = tested on: OVCAR-3 ovarian
HS 578T breast = tested on: HS 578T breast
NCI/ADR-RES ovarian = tested on: NCI/ADR-RES ovarian
T-47D breast = tested on: T-47D breast
BT-549 breast = tested on: BT-549 breast
MDA-MB-435 melanoma = tested on: MDA-MB-435 melanoma
SW-620 colon = tested on: SW-620 colon
MCF7 breast = tested on: MCF7 breast
HCT-116 colon = tested on: HCT-116 colon
HCC-2998 colon = tested on: HCC-2998 colon
KM12 colon = tested on: KM12 colon

Row | Structure (SMILES) | growth (SR leukemia) | growth (RPMI-8226 leukemia) | growth (OVCAR-8 ovarian) | growth (OVCAR-5 ovarian) | growth (OVCAR-4 ovarian) | growth (SK-OV-3 ovarian) | growth (IGROV1 ovarian) | growth (OVCAR-3 ovarian) | growth (HS 578T breast) | growth (NCI/ADR-RES ovarian) | growth (T-47D breast) | growth (BT-549 breast) | growth (MDA-MB-435 melanoma) | growth (SW-620 colon) | growth (MCF7 breast) | growth (HCT-116 colon) | growth (HCC-2998 colon) | growth (KM12 colon)
1 | N#Cc1cccc(NC(=O)c2cc(-c3ccc(F)cc3F)ccc2O)c1 | 27.3% | -8.42% (active) | 10.8% | 14.6% | 8.85% (active) | 5.89% (active) | 13.2% | 9.74% (active) | 3.15% (active) | 4.64% (active) | 7.54% (active) | -0.215% (active) | 2.73% (active) | 13.4% | 2.47% (active) | 5.45% (active) | 22.7% | 2.94% (active)
2 | CCCCCc1ccc(S(=O)(=O)Nc2cccc(-c3csc(NC(=O)CCCCCN4CCN(CCO)CC4)n3)c2)cc1 | -19.2% (active) | 7.46% (active) | 96.7% | 91.6% | 80.8% | 96.8% | 84.5% | 75.6% | 86.1% | 99.6% | 73.5% | 102% | 36.8% | 25.6% | 19.8% | 30.3% | 41.5% | 88%
3 | CCCCCc1ccc(S(=O)(=O)Nc2cc(-c3csc(NC(=O)CN4CCN(C)CC4)n3)ccc2N2CCN(C)CC2)cc1 | -40.7% (active) | -28.5% (active) | 19.5% | 18.4% | -44.3% (active) | 18.2% | 7.21% (active) | -34.7% (active) | -24.3% (active) | 19.1% | -49.9% (active) | 77.5% | -78.6% (active) | -55.1% (active) | -85.9% (active) | -70.9% (active) | -25.2% (active) | 38.9%
4 | O=C(CCC(=O)N1CCOCC1)OCCCCCCSc1ccc([N+](=O)[O-])c2nonc12 | -2.69% (active) | -21.1% (active) | -6.75% (active) | -20.1% (active) | -83.7% (active) | 39.8% | -88.7% (active) | -66.9% (active) | -8.04% (active) | 2.86% (active) | -36.2% (active) | -52.5% (active) | -88.1% (active) | -54.9% (active) | -57.7% (active) | -54.7% (active) | -69.4% (active) | -68.7% (active)
5 | COc1cc(OC)c(/C=C/S(=O)(=O)Cc2ccc(OC)c(NC(=O)CCC(=O)NO)c2)c(OC)c1 | 14.2% | 16.9% | 17.2% | 33.9% | 45.3% | 32.6% | 13.4% | 6.69% (active) | 16.2% | 10.2% | 86.4% | 14.5% | -2.23% (active) | 21.7% | 11.9% | 3.5% (active) | 10.3% | 7.24% (active)
6 | CC(C)(C)c1ccc(C(=O)Nc2nc3ccc(O)cc3s2)cc1 | 24.7% | 22.1% | 30.6% | 69.6% | 46.3% | 78.6% | 47.7% | 57.6% | 77.3% | 40.9% | 28.5% | 62.9% | 34.3% | 14.2% | 15.8% | 45.6% | 14.7% | 14%
7 | Nc1nc(N)c2c(n1)NC(c1ccc(C(F)(F)F)cc1)CC(c1ccc(Nc3nc(NCCO)nc(N4CCOCC4)n3)cc1)=N2 (stereo not given) | 5.13% (active) | 28.9% | 60.2% | 97.6% | 79.5% | 99.7% | 72.6% | 61.2% | 58.5% | 97.5% | 62.7% | 76.3% | 65.9% | 56.7% | 33.7% | 35.8% | 86.4% | 51.2%
8 | O=C1[C@@H]2Cc3c([nH]c4ccccc34)[C@H](c3c(Cl)cccc3Cl)N2C(=O)CN1C1CCN(CC2CCCCC2)CC1 | -0.527% (active) | 38.4% | 88.1% | 93.4% | 90.2% | 123% | 58.4% | 20.3% | 18.7% | 74.9% | 61% | 63.2% | 73.6% | 10.2% | 18.4% | 4.3% (active) | 73.4% | 68.7%
9 | Cc1ccc(-c2cc3nc(C(Cl)Cl)nc(-c4ccco4)n3n2)cc1 | 82.4% | -29.4% (active) | 18.3% | 2.3% (active) | 36% | 24.2% | 64.5% | -36.3% (active) | -2.05% (active) | 3.8% (active) | 21.2% | 86.5% | 18.1% | 8.55% (active) | 3.51% (active) | 1.68% (active) | -50% (active) | -21.3% (active)
10 | NC(=O)c1c(NC(=O)c2ccccc2C(F)(F)F)sc2c1CCC(=O)C2 | 27.2% | -1.93% (active) | 17.3% | 27% | 9.19% (active) | 105% | 31.2% | 12.3% | 32.5% | 14.9% | 14.1% | 14.7% | 14.7% | 19% | 5.93% (active) | 9.24% (active) | 33.3% | 9.45% (active)
11 | C#Cc1nc(C(=O)NCCC(=O)Nc2ccc(NC(=O)c3ccc(/C=C/C(=O)c4nccn4C)cc3)cc2)cs1 | 0.901% (active) | -33% (active) | 22.3% | 50.9% | 61.8% | 86.3% | -25.5% (active) | -11.5% (active) | 86.7% | 49.2% | 49.3% | 54.3% | 27% | 15.7% | 8.54% (active) | -33.1% (active) | 93.5% | 9.96% (active)
12 | O=C(O)c1ccc(-n2cc(CNc3cc(F)c(F)c(F)c3)c(-c3ccc(F)cc3)n2)cc1 | 78.1% | 76.3% | 83.9% | 108% | 95.5% | 116% | 91.9% | 96.3% | 97.5% | 97.8% | 85.5% | 107% | 96.1% | 103% | 58.3% | 88.5% | 102% | 92.9%
13 | CN(C)CCNC(=O)c1ccc(-c2nc3ccc4[nH]ncc4c3c3c2COCC3)cc1 | -25.1% (active) | 44.3% | 11% | 27.5% | 2.78% (active) | 14% | 0.798% (active) | -6.74% (active) | -19.6% (active) | 92.2% | -7.62% (active) | -16.2% (active) | 3.65% (active) | 3.1% (active) | 0.287% (active) | 2.59% (active) | -20.8% (active) | 16.4%
14 | CS(=O)(=O)c1ccc(-n2cc(/C=N/O)c(-c3ccccc3)n2)cc1 | 30.3% | 70.9% | 84.2% | 98.6% | 77.6% | 109% | -26.2% (active) | 94.4% | 95.4% | 84.4% | 59.1% | 60.7% | 85.9% | 104% | 21.5% | 92.1% | 95.4% | 96.9%
15 | CNC(=O)c1cc(N2CCc3cc(NC(=O)Nc4ccc(Cl)c(C(F)(F)F)c4)ccc32)ccn1 | 45.8% | 33.6% | 62.8% | 106% | 55.9% | 86.6% | 57.8% | 51.9% | 44.8% | 55% | 49.2% | 72.3% | 53.3% | 88.2% | 29.8% | 39.4% | 53.7% | 17%
